Source: PubChem BioAssay (National Center for Advancing Translational Sciences (NCATS))
BCR signal inh – inhibitors of chronic active B-cell receptor signaling. ABC-DLBCL IkBa-CBG/CBR reporter, luminescence ratio, 4 h. Potency, µM (doses to about 46.1 µM), usual class: inhibitors. 340,000 tested, 0.05% active; active = well fitted inhibition curve with a large enough effect in the signal ratio, with a control signal flat, not every such curve was filed as active; inconclusive = small, poorly fitted or top-dose-only effect, or effect the other way, or a change in a side signal; the % refers to the signal ratio
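Concentration-response series (up to 46 uM) were applied to TMD8 dual-reporter cells for 4 h at 37C with doxycycline. Green/red ratio, after filter-overlap correction, defined %Activity; red signal alone was normalised to basal cells and zero luminescence.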
ClpP mod – qHTS Assay for Activators of ClpP | 340,000 tested, 1.9% active | Potency, µM (series often up to 57.5 µM) | purified B. subtilis ClpP, FRET peptide cleavage, 20 min | ATP-dependent Clp protease proteolytic subunit (Bacillus subtilis (strain 168)), P80244; active = well fitted falling curve with a large enough effect; inconclusive = small, poorly fitted or top-dose-only effect; inactive = no such curve, though single readings can be large or run the other way; also: the source files actives as falling curves though it sought activators and does not explain the sign; nearly all actives have a fitted effect of over 65% in size
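FRET quenching reversal measured ClpP activation: 10 microg/mL B. subtilis ClpP at pH 8 with the FRET-FV decapeptide, read at 430 nm after 320 nm excitation. The 20-min minus 0-min signal was scaled between DMSO/no-enzyme wells and ADEP (5.8 microM final).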
KCNH2 3.1 block – KCNH2 3.1 (human) potassium channel inhibition; U2OS KCNH2 3.1, thallium flux FluxOr; active compounds read low; activity change, % (tested at about 1.8 µM); 340,000 tested, 0.95% active;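 active = maximum activity change below -70%; inconclusive = maximum activity change from -70% to -50%; inactive = maximum activity change above -50%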;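 also: thallium influx rate constant from kinetic fluorescence after stimulation buffer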
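U2OS cells transduced with KCNH2 3.1 mutant virus (1.77 x 10^8 /mL, 4 h), plated overnight at 37 C, loaded 45 min with FluxOr dye plus Red40 quencher. Thallium flux rate constant from kinetic reads after stimulation buffer, normalised to controls.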
12-LOX inh – ALOX12 (human) lipoxygenase inhibition | 580,000 tested, 1.1% active | P18054 | purified 12hLO, xylenol orange hydroperoxide absorbance | AID 1671190 | Potency, µM (top dose mostly 108 µM), hits mostly inhibitors; active = well fitted inhibition curve with a large enough effect; inconclusive = small, poorly fitted or top-dose-only effect, or another doubt; inactive = no such curve, though single readings can be large or run the other way
Target sequence (P18054 whole entry, looked up): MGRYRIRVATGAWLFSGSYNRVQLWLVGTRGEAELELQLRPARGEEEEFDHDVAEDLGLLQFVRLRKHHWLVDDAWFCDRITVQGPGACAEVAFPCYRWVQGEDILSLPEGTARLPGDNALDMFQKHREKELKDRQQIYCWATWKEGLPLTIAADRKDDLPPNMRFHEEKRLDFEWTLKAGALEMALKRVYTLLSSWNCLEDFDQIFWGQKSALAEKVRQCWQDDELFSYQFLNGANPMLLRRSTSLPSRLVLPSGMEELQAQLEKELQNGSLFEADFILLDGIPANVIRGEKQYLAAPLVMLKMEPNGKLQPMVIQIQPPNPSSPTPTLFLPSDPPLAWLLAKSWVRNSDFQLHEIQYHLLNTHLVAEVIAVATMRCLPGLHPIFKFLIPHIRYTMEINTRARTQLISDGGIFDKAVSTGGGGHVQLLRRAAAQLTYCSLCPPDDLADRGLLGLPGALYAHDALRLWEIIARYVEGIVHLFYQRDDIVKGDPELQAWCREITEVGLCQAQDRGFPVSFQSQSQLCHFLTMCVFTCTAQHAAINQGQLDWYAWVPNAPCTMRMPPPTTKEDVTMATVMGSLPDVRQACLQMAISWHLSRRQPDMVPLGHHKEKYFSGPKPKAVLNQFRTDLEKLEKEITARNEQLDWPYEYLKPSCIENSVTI
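Hydroperoxide product was detected by ferrous iron/xylenol orange as the 573 to 405 nm absorbance ratio. Arachidonic acid at 40 uM (final) was turned over for 30 min at room temperature by 150 nM human 12hLO, pH 7.0 Hepes buffer, after 15 min compound preincubation.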
LDHA block – inhibitors of human lactate dehydrogenase A. P00338. purified LDHA, NADH/diaphorase-resazurin fluorescence; active compounds read low. activity change, % (values are at about 110 or 230 µM). 480,000 tested, 0.15% active; in the data active = activity change below about -30%; inconclusive = mostly about -25% to -30%
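Remaining NADH was detected by diaphorase (0.133 mg/mL) converting 37 µM resazurin to fluorescent resorufin, read at 0 and 20 minutes. The preceding 5-minute room-temperature reaction used 2 nM LDHA, 0.2 mM sodium pyruvate and 0.06 mM NADH at pH 7.4.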
hERG WT inh – blocks the wildtype human KCNH2 potassium channel; Q12809; U2OS, BacMam KCNH2, thallium flux FluxOr; active compounds read low; activity change, % at 1.84 µM; 340,000 tested, 0.37% active; AID 720551;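 active = maximum activity change below -70%; inconclusive = maximum activity change between -70% and -50%; inactive = maximum activity change above -50%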
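U2OS cells transduced with wild-type KCNH2 virus are loaded with FluxOr dye for 45 min, and thallium flux is measured in kinetic reads before and after stimulation buffer. Rate constants are normalized to DMSO controls.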
Each line names hits and unclear results; the compound was inactive in the other large screens. Hits are enriched below; roughly 3% of the tested compounds scored in any of these assays.

COc1ccc(-c2nc3cc(NC(=O)c4ccccc4)ccc3o2)cc1	LDHA block -38.8 (no result: BCR signal inh, ClpP mod, KCNH2 3.1 block, hERG WT inh)
CC(C)(C)C(=O)/C=c1/[nH]c(=O)/c(=C/c2ccccc2C(F)(F)F)s1	12-LOX inh inconclusive (no result: BCR signal inh, ClpP mod, KCNH2 3.1 block, hERG WT inh)
CCC(C)Cc1nc(N)c(C#N)c(-c2ccccc2)c1C (centres undefined)	none (no result: BCR signal inh, ClpP mod, KCNH2 3.1 block, hERG WT inh)
Cc1ccc(CCNC(=O)C23CN(Cc4ccccc4)CC2C(c2cccc([N+](=O)[O-])c2)=NO3)cc1 (centres undefined)	none
CC(C)Sc1ccccc1C(=O)NCCC1=CCCCC1	12-LOX inh inconclusive (no result: BCR signal inh, ClpP mod, KCNH2 3.1 block, hERG WT inh)
O=C(Cn1c(=O)oc2ccccc21)NC1CCCN(CCCc2ccccc2)C1 (centres undefined)	none (no result: BCR signal inh, ClpP mod, KCNH2 3.1 block, LDHA block, hERG WT inh)
CCOC(=O)C1CCN(C(=O)CCC(=O)N2CCN(c3cccc(Cl)c3)CC2)CC1	none (no result: BCR signal inh, ClpP mod, KCNH2 3.1 block, hERG WT inh)
COC(=O)C1=C(C)NC(c2c(O)ccc3ccccc23)C(C(=O)OC)=C1C (centres undefined)	KCNH2 3.1 block -85
CCN(CC)c1ccc2cc(-c3nnc(-c4ccncc4)o3)c(=O)oc2c1	ClpP mod inconclusive, KCNH2 3.1 block inconclusive, hERG WT inh -93
Oc1ccc(/C=N/n2c(COc3ccccc3)n[nH]c2=S)c(O)c1	12-LOX inh 44.7µM
CCC(CC)NC(=O)N1CCN(S(=O)(=O)c2ccccc2C#N)CC1	12-LOX inh inconclusive (no result: BCR signal inh, ClpP mod, KCNH2 3.1 block, hERG WT inh)
Cc1c(Cc2ccccc2)c(=O)oc2c(C)c(OCC(=O)NC(C)C)ccc12	none (no result: BCR signal inh, ClpP mod, KCNH2 3.1 block, hERG WT inh)
O=C(O)c1cccc(S(=O)(=O)NNc2ccccc2C(F)(F)F)c1	12-LOX inh 16µM (no result: ClpP mod)
COc1cc2nc(-c3ccc(C)cc3)oc(=O)c2cc1OC	LDHA block -30.4 (no result: BCR signal inh, ClpP mod, KCNH2 3.1 block, hERG WT inh)
N#C/C(=C/c1ccc(N2CCCCCC2)o1)c1ccc(F)cc1	ClpP mod 32µM (no result: BCR signal inh, 12-LOX inh)
OCc1ccc(CN2C[C@H](O)C[C@H]2c2nc(-c3ccc(F)cc3)no2)o1	12-LOX inh 25µM (no result: BCR signal inh, ClpP mod, KCNH2 3.1 block, LDHA block, hERG WT inh)
COc1ccc(-c2ocnc2C(=O)Nc2cc(Cl)ccc2C)cc1OC	none (no result: BCR signal inh, ClpP mod, KCNH2 3.1 block, hERG WT inh)
OC1CCCN(CC(O)COc2ccc(-c3ccccc3)cc2)C1 (centres undefined)	KCNH2 3.1 block -72 (no result: ClpP mod)
CCC(C)[C@H]1CNCCN1CCC12CC3CC(CC(C3)C1)C2 (some centres undefined)	KCNH2 3.1 block -136
CC(=O)N1Cc2ccccc2CC2(CCCN(CC3CCNC3)C2)C1 (centres undefined)	12-LOX inh 8.9µM (no result: BCR signal inh, ClpP mod, KCNH2 3.1 block, LDHA block, hERG WT inh)
CCc1ccc2c(c1)Sc1ccccc1CC2N1CCN(C)CC1 (centres undefined)	KCNH2 3.1 block -96, 12-LOX inh inconclusive, hERG WT inh inconclusive (no result: BCR signal inh)
Cc1nn(CCc2nn[nH]n2)c2nc(C(F)(F)F)cc(C(F)(F)F)c12	ClpP mod 10µM
O=C(CN1CCCc2ccccc21)N/N=C/c1ccccc1O	BCR signal inh inconclusive, ClpP mod 28µM
CC(=O)NC12CC3CC(C1)CC(C(=O)NCCNC(=O)c1ccc(Cl)cc1)(C3)C2	none (no result: BCR signal inh, ClpP mod, KCNH2 3.1 block, hERG WT inh)
COc1ccc(-c2ccc3c(c2)[C@@H]2C[C@H](N(C)C(=O)C(C)(C)C)[C@H]([C@H](C)O)C(=O)N2CC3)cc1	12-LOX inh 11µM (no result: BCR signal inh)
OC(CNc1ccnc2cc(Cl)ccc12)CNC1CCCCC1 (centres undefined)	ClpP mod 28µM (no result: BCR signal inh)
S=c1[nH]nc(-c2cc(-c3ccccn3)nc3ccccc23)o1	none
CCCCC1CCC(C(=O)Nc2ccc(OC)c3ncccc23)CC1 (centres undefined)	LDHA block -30 (no result: BCR signal inh, ClpP mod, KCNH2 3.1 block, hERG WT inh)
CC(O)(c1cccc(F)c1)c1nc(/C=C/c2ccccc2)cs1 (centres undefined)	12-LOX inh inconclusive (no result: BCR signal inh, KCNH2 3.1 block, hERG WT inh)
COc1ccc(OC)c(NC(=O)CC2CC3CCC2C3)c1 (centres undefined)	none (no result: BCR signal inh, ClpP mod, KCNH2 3.1 block, hERG WT inh)
CC(C)(C)c1nnc2sc(-c3c[nH]c4ccccc34)nn12	12-LOX inh inconclusive (no result: BCR signal inh, ClpP mod, KCNH2 3.1 block, hERG WT inh)
CCOC(=O)c1c(CSC(=N)N)n(-c2ccc(Br)cc2)c2cc(Br)c(OC(C)=O)cc12	BCR signal inh inconclusive, ClpP mod inconclusive
CCCCC#Cc1ccc(C(=O)NNC(=O)Nc2ccccc2)o1	BCR signal inh inconclusive, LDHA block -39
Cc1ccc(/C=C/C(=O)c2ccccc(=O)c2O)cc1C	BCR signal inh inconclusive, 12-LOX inh 44.7µM
COCc1cnc2c(c1SCc1cc(OC)cc(OC)c1)c(=O)n(C)c(=O)n2C	12-LOX inh inconclusive (no result: BCR signal inh, ClpP mod, KCNH2 3.1 block, hERG WT inh)
